Experiments:
Assay in all cases: PBM binding z-score (relative to random genomic background probes); higher = stronger binding; sequences stand for … in GC…GCGATTGACAGCGTAGAATGAAGG
[1] = tested on: RARb homodimer (NR concentration 270 nM)
Summary of the method: (§1)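 Each nuclear receptor dimer, without ligand, was incubated for 1 h on custom Agilent 4×180K protein-binding microarrays. Binding was detected with antibodies against each partner (one per run), and scanned fluorescence was regression-normalized. The binding z-scores are referenced to random human genomic background probes.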

[2] = tested on: RARg:RXRa (NR concentration 270 nM, RXRa partner concentration 90 nM)
Summary of the method: as §1

[3] = tested on: RARg homodimer (NR concentration 270 nM)
Summary of the method: as §1

[4] = tested on: RXRa DBDmut IVT, anti-RXR (DBD mutation: RXRa K156A/R161A, NR concentration 90 nM)
Summary of the method: as §1

[5] = tested on: RXRa homodimer (NR concentration 180 nM)
Summary of the method: as §1

[6] = tested on: THRa:RXRa (NR concentration 90 nM, RXRa partner concentration 90 nM)
Summary of the method: as §1

[7] = tested on: THRa homodimer (NR concentration 90 nM)
Summary of the method: as §1

[8] = tested on: VDR homodimer (NR concentration 270 nM)
Summary of the method: as §1

Sequence	PBM binding z-score [1]	PBM binding z-score [2]	PBM binding z-score [3]	PBM binding z-score [4]	PBM binding z-score [5]	PBM binding z-score [6]	PBM binding z-score [7]	PBM binding z-score [8]
GCATATAGGTAATACAAGGTGAAAGGCCGATTGT	1.08	0.593	0.747	0.113	0.895	4.07	0.753	0.114
TTACCAAGGTGGGCTGAGGTCGTTGATCCAACTC	1.04	0.249	-0.257	0.273	0.833	3.77	1.5	2.06
CATACAGGGTCAGCGAGGCCAGAGTAGGGACGGC	3.42	4.59	4.23	1.89	4.45	3.58	1.01	2.49
TAGCCTAGGACATTGGGCCAGTATAGTACGCATC	-0.251	-0.0558	0.0958	-0.671	-0.0784	0.281	-0.00513	-0.291
GATACAGGGTCAAGGCCAGATTACGCGTATTGAT	3.73	5.64	5.39	2.72	6.08	3.68	1.61	2.09
TCATATAGGTAATACAGGGGAAAGTCGGCATCTA	0.303	0.419	0.551	1.97	0.857	0.893	0.385	-0.00129
AGAACGAGCGCAATGAGTTGATAGCACGGGTGGC	-0.96	-0.134	-0.287	-0.213	-0.0749	-0.609	-1.01	0.00307
ATCTCTAGTTAAAGTTCAGTGAAAGATCGATAGA	2.53	1.88	2.04	1.84	1.22	0.988	0.202	2.47
CGAACTAGGTCAGAACAAGACAGTGAAGGATGAT	1.79	2.37	3.15	0.577	1.31	1.32	0.101	0.237
CCTTACGGGTCACTCCGGGTTATAGCATCGGAGT	2.96	4.46	4.12	1.3	4.73	4.89	-0.126	1.25
TCTGCTGGGTCAGTTGGTCAGCTAACGAGCTGCC	2.12	2.77	2.99	0.212	1.06	0.669	-0.537	-0.562
CATACAGCGTCAGCTAGGCCAGAGTAGGGACGGC	-0.506	-0.321	-0.175	-0.697	-0.412	-0.637	-0.62	-0.797
CGTCCAAGGTCAAAGATCAGTGAAGAGATGACGG	3.86	6.12	6.48	3.73	6.79	3.85	1.87	2.6
CCGACTGGGGAAAAGGTTACCATACTCAGTACGA	1.79	1.37	0.901	0.237	1.86	1.05	-0.101	0.0305
GCTCGTTGGTCAGTAAAAGGTCACACACCGGTCG	5.31	5.69	5.36	0.666	5.85	3.91	2.35	2.44
TATACAGGGTCAAAGGCCCGAGTACGAATGTCGA	2.83	5.28	4.67	2.83	5.91	3.23	0.794	2.5
CGAACTAGGTCAGAACTGGACAGTGAAGGATGAT	1.62	2.49	3.05	0.459	1.3	1.13	-0.298	0.221
ATCGAAAGGGCGACGAGGTGAGTATACACCGTTT	1	1.16	1.28	-0.425	0.969	1.99	0.542	0.597
ATACCAAGGTGATCGTGAGGTCGTAGATACTAAC	1.56	2.26	1.03	-0.0325	1.76	3.54	2.52	1.86
CAAACTAGGTCACCGCAAGGTCAAAGTCCGCATG	5.35	8.07	7.32	2.61	6.15	4.68	4.38	4.3
ATCTGTAGGTTAAGGGTCATTCAGGTTGGTTCGC	4.02	5.03	3.89	2.02	6.57	3.69	2.07	4.28
CCAGACAGGTGTAAGGTAACTCAGTCTGGTACGC	-0.201	-0.0982	-0.292	0.0922	-0.0847	1.59	1.21	0.39
GGAACGAGGGCGTTCGAGTTGATAGCATGGCGAT	-0.589	0.0515	0.202	2.26	-0.0265	2.16	-1.11	2.02

Sequence	PBM binding z-score [1]	PBM binding z-score [2]	PBM binding z-score [3]	PBM binding z-score [4]	PBM binding z-score [5]	PBM binding z-score [6]	PBM binding z-score [7]	PBM binding z-score [8]
GATACAGGGTCATGGCCAGAGTACGCGTATTGAT	3.44	5.62	5.09	2.44	6.72	3.78	0.968	2.77
ATCGAAAGGTCGAGGTGAGTAGAGAGAAAGGGAA	2.81	4.37	4.69	0.806	4.41	2.62	0.626	0.405
GGAACGAGGGCAAGATGATAGCAGAGTTTGATGG	1.21	1.2	1.78	1.52	0.962	0.971	-0.0312	1.08
TAGCCTAGGTCATGGGCCGGTATACCACGCGAAC	3.04	4.1	4.58	-0.511	3.4	3.15	1.37	0.45
CGTCAAAGTTCAACAAAGGTAACGTAAAGCACGC	4.37	5.63	6.4	4.53	4.82	4.66	0.367	3.16
GCTAGTTGGTCAGTAAGAGGTCACACACCGGTCG	4.7	4.94	3.87	0.674	4.5	3.58	2.63	3.38
TCAGACAGGTGAAGGTAACTCCGGTACGCAGTCG	0.814	0.458	0.575	1.28	1.11	1.28	0.325	-0.191
GCTTATGGGTCAAAGGTTATAGCATGAATAGAAT	3.09	6.53	4.48	2.11	9.21	3.41	-0.168	1.13
CAAACTAGGTCAGCGGAAGGTCAAAGTCCGCATG	5.24	7.66	6.32	1.11	4.98	4.05	1.64	2.6
CCGACTGGGGCAAAGGGTACCATACTCAGTACGA	0.849	0.946	0.506	-0.546	0.731	0.31	-0.963	0.0229
ATATGTAGGTTAGCTGGGGTCATTCTGACTAGGC	3.66	3.88	2.79	2.08	5.12	5.12	3.04	5.3
CGAACTAGGTCATCCAGGACAGTCAATACATTGA	3.04	4.11	5.21	2.72	3.39	3.81	2.01	2.52
GCGACCGGGGCAAAGCAGGTTACCATAAGGTTGG	1.47	1.97	1.54	-0.485	0.949	3.71	-0.0146	-0.132
TCTTGTAGATCAAGCACGTTAAGAAAGCCTGAGT	-0.605	-0.0676	-0.183	0.721	0.234	-0.341	-0.599	-0.125
CCTCGGAGGACAAAAGGTCAGAGCTGTCCGCTTT	5.18	6.04	5.86	0.812	4.67	3.07	0.53	0.674
CCTTACGGGTCACTGACAGGTTATAGTATTTGGA	3.11	5.61	4.34	1.85	5.18	3.04	0.562	1.17
CCCCGGAGGACAACAGGAGGTCAGAGCTGCCAGA	3.5	3.66	3.24	-0.883	2.21	2.94	1.39	1.77
ACTAGCAGGCCAAGTTTGGGCCACTCAAACAAAG	0.113	0.0368	0.111	-0.286	-0.539	0.356	-0.681	-0.556
GCTGCTAGGTCAACTGCTGGTCAGCTAAAGCTCG	3.54	5.38	5.45	1.4	2.79	2.92	0.954	-0.195
ACTATTAGTTAAGACGAGGGCAACCGATAGGTTG	1.34	0.59	0.902	0.459	0.55	1.85	0.204	0.991
TCGAGTGGGTTACCAATGGGGCATTCAGCTTTCT	0.278	0.678	-0.504	-0.00783	0.312	-0.369	-1.25	-1.02
GCTGTTAGGTCAACTGATGGTCAGCTAAAGCTCG	3.65	5.62	5.67	2.11	3.51	3.62	2.59	0.277
ATCTCTAGGTAACAAGTCCAGTGAAAGAGAGGAC	0.709	0.499	0.722	0.0341	0.552	0.997	0.64	0.635

Sequence	PBM binding z-score [1]	PBM binding z-score [2]	PBM binding z-score [3]	PBM binding z-score [4]	PBM binding z-score [5]	PBM binding z-score [6]	PBM binding z-score [7]	PBM binding z-score [8]
ATACCAAGGTGATCGTGAGGTCGTTTATACTAAC	1.98	2.29	1.01	1.06	1.36	3.56	2.59	3.5
ATCTCTAGGTAACCAAGTTCAGAGAATGCCGAAC	1.48	0.849	1.13	0.821	0.723	1.46	0.471	2.7
AGAACGAGGGCGCGCTGAGTTGATAGCAGAGTAG	-0.416	0.211	0.0624	0.991	0.444	0.45	-0.623	0.824
CGTACTGGGCCATTCAGAGGTCATTGATCATATG	4.23	4.62	3.63	1.64	3.95	3.33	1.54	3.81
TCTTGTAGATCAACTGGAGGTTAAGAAAGATCGA	0.645	1.23	0.313	0.336	0.971	1.1	-0.207	-0.0194
ACTATTAGTTCAGACGAGGGCAACCGATAGGTTG	2.05	1.74	1.88	2.26	0.943	4.09	0.384	2.44
ATAGCAAGGTGATCGTGAGGTCGTTGATACTAAC	1.29	2.12	0.811	0.231	1.31	3.2	1.8	1.97
TCAAGTAGGTTACCAATGGGGCATTCAGCTTTCT	1.04	1.42	0.77	1.45	0.978	0.342	-0.498	-0.25
CGTCCAAGGTCAGCAGGTCAGTGTAAGCGACGTG	5.08	6.34	6.61	2.55	4.93	4.01	2.46	2.01
ACTATTCGTTGAGACGAGGGCAACCGATAGGTTG	1.26	0.489	0.81	0.393	0.523	1.33	0.648	0.643
CGAACTAGGTCAGAACAGGACAGTCAAGGATGAT	2.26	2.65	3.09	0.873	1.35	3.42	0.288	0.29
ATCGAAAGGTCGCGGTGAGTATAGAGAAAGGGAA	3.05	5	4.48	1.33	5.39	2.84	0.211	1.06
CCTTACGGGTCACTGACAGGTTATAGCCTTTGGA	3.15	5.69	4.21	2	4.83	2.9	0.294	1.14
AGAATGAGGTTATACGTAGATCACGGAAGAAAGT	0.646	1.96	1.21	2	2.38	2.11	0.348	0.934
GGAACGAGGGCAAAGTTGTTAGCATCTGTCGACG	1.15	1.47	1.48	2.61	1.11	1.12	-0.449	1.32
CCTAGCAGGCCAAGCTGGGTCACTCAAGGCTTGA	2.2	1.64	1.65	-0.265	1.17	3.28	-0.143	-0.334
ACTTACGGGTCAACGAGGTTATAGCGCGCGTATA	3.76	5.67	5.32	2.92	6.24	4.09	0.869	4.01
AGAGTGAGGTTAAGATCAGGGAAACAGAATACAT	1.46	2.28	1.68	0.869	2.52	2.6	1.3	1.06
CCGACTGGGGTAAGGTTACCATAACGCACAGCCA	1.12	0.907	0.859	-0.0386	1.55	2.36	1.47	0.414
TCTTGTAGATCATCAGGAGGTTAAGAAAGATCGA	0.484	0.857	0.389	0.372	1.01	0.897	-0.482	-0.126
GATACAGGGTCCGCTAGAGGCCAGAGTATGGAAA	0.0694	0.628	0.211	-0.114	-0.246	0.0317	-1.09	-0.148
GCAGACAGGTGAAACGCAGGTAACTCATGGTGGC	0.0324	0.941	0.44	-0.582	0.943	1	-0.808	-0.818

— the supplement of paper PMC6555819
